From PubChem BioAssay (NCI)
The panel holds about 83,000 compounds, 20% with a hit somewhere; the sample as a whole holds those more often.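 The endpoint reported here, percent growth, reads 100 for growth as untreated, 0 for no net growth and -100 for all cells dead.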 A number with no mark means an inactive call. Activity calls are given as the source filed them. Rule for the calls: active = growth percent below 10; inactive = the rest.

Assays:
Experiment in all cases: NCI-60 one-dose screen, 48 h (100 = growth as untreated, 0 = no growth, -100 = all killed)
Conditions in all cases: 10 µM unless noted
[1] = test system: HCT-15 colon
[2] = test system: HT29 colon
[3] = test system: SNB-75 CNS
[4] = test system: SNB-19 CNS
[5] = test system: U251 CNS
[6] = test system: PC-3 prostate
[7] = test system: SK-MEL-5 melanoma
[8] = test system: UACC-62 melanoma
[9] = test system: SK-MEL-2 melanoma
[10] = test system: EKVX NSCLC
[11] = test system: SN12C renal
[12] = test system: UO-31 renal
[13] = test system: TK-10 renal
[14] = test system: ACHN renal
[15] = test system: CAKI-1 renal
[16] = test system: A498 renal
[17] = test system: CCRF-CEM leukemia
[18] = test system: MOLT-4 leukemia
[19] = test system: SK-MEL-28 melanoma

SMILES	growth [1]	growth [2]	growth [3]	growth [4]	growth [5]	growth [6]	growth [7]	growth [8]	growth [9]	growth [10]	growth [11]	growth [12]	growth [13]	growth [14]	growth [15]	growth [16]	growth [17]	growth [18]	growth [19]
CC(C)c1ccc2c(N)c(C(=O)Nc3cccc(C(F)(F)F)c3)sc2n1	-0.908% (active)	29.2%	129%	87.3%	71.1%	73.7%	72.3%	92.5%	89.5%	47.4%	76.2%	77.9%	97.3%	76%	74%	143%	38.9%	56.4%	
COc1cc(NC(=O)c2cccc(C3CCc4c(cc(OC)c(OC)c4OC)O3)c2)cc(OC)c1OC (centres undefined)	7.46% (active)	3.59% (active)	11.5%	27.1%	13.5%	18.2%	-58% (active)	-28.6% (active)	-1.8% (active)	35.3%	13.2%	3.46% (active)		17.3%	14.8%	112%	18.1%	11.8%	38.9%
N/C(=N\c1nc2ccccc2s1)NC(=O)NCCCCCCO	57.7%	76.2%	20.6%	51.6%	69%	47.3%	-3.23% (active)	49.1%		19.6%	45.5%	43.5%	51.2%	39.5%	32%	61%	60.3%	4.34% (active)	76.5%
CSc1ccccc1NC(=O)c1ccc2nnn(/C(C#N)=C/c3ccccn3)c2c1	-79.9% (active)	-92.1% (active)	67.9%	0.0552% (active)	-90.9% (active)	-71% (active)	-98.9% (active)	-98.8% (active)	-86.4% (active)	-95.6% (active)	-99% (active)	-100% (active)	-98.6% (active)	-100% (active)	-88.2% (active)	82.9%	-27.5% (active)	-27.9% (active)	-99.2% (active)
CCOC(=O)COc1c(OC)c(OC)cc2oc(-c3cccc(C(=O)Nc4ccc(Cl)cc4)c3)cc(=O)c12	21.5%	22.9%	34.6%	62.3%	39.9%	41.1%	22.3%	55.1%	71.3%	62.5%	58.3%	28.1%	87.7%	73.1%	48.4%	82.7%	31.1%	19.8%	
O=C(COc1ccc(NC(=O)Nc2ccc(Cl)c(Cl)c2)cc1)N=Nc1c(O)[nH]c2ccc(Cl)cc12	30.6%	-30.1% (active)	-37.6% (active)	-13.8% (active)	-84.5% (active)	-2.39% (active)	-83.8% (active)	-33.1% (active)	-64.9% (active)	7.69% (active)	-30.4% (active)	56.8%	1.73% (active)	20.9%	-5.97% (active)	-32.4% (active)	8.9% (active)	-1.42% (active)	
COc1cc2c(c(OC)c1OC)C(=O)CC(c1cccc(NC(=O)[C@@H](N)CC(C)C)c1)O2 (some centres undefined)	95.3%	108%	97.8%	91.2%	95.3%	97.2%	96.7%	96.8%		99.1%	84.4%	78%		103%	80.6%	89.3%	97.6%	96.1%	115%
COc1ccc(NC(=O)c2sc3nc(C(C)C)ccc3c2N)cc1	69.5%	73.6%	104%	91.4%	84.6%	71.7%	44.6%		97.5%	43.2%	74.1%	72.5%	93.1%	81.2%	80.7%	84.4%	54.6%	67.5%	94%
